Screens as filed in PubChem BioAssay.
PGE2 EP2 inh: human EP2 receptor antagonists, primary screen, TR-FRET cAMP, C6 glioma cells; C6 glioma cells expressing human EP2; cells stimulated with saturating PGE2; inhibition, % at 25 µM; 260,000 tested, 0.52% active;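 active means percent inhibition above 40 after rounding to a whole number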;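 further: rat C6 glioma host cells with rolipram phosphodiesterase inhibitor present; the protocol text gives 20 µM as final concentration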
Target sequence (P43116 whole entry, looked up): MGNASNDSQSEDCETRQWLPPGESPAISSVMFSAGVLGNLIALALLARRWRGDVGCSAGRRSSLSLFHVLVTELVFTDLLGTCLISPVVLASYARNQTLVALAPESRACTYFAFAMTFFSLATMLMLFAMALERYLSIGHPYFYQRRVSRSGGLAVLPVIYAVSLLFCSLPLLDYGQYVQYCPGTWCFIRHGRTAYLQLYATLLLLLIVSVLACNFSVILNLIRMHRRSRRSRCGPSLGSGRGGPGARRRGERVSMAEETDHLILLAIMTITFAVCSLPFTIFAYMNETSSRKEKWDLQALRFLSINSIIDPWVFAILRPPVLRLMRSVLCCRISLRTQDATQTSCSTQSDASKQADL
GSH fluor: compound fluorescence on glutathione beads, profiling panel, artefact control, biophysical, 488/530 nm, flow cytometry; 190,000 tested, 0.25% active; GSH beads flow cytometry, compound fluorescence 488/530 nm; stronger effect = higher value; fluorescence (KMESF) at 10 µM; AID 1776, 2009; in the data active means fluorescence above about 89;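 further: glutathione beads carrying GST-tagged Bcl family fusion proteins plus one bare bead set; values are compound well signal with DMSO vehicle wells as background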
Avidin bead fluor: green autofluorescence of compounds with avidin beads – biophysical, 488/530 nm, flow cytometry, artefact control, profiling panel | compound fluorescence 488/530 nm; stronger effect = higher value | fluorescence (KMESF) at 10 µM | 220,000 tested, 0.38% active | AID 1775, 2009; in the data active means fluorescence above about 47
EP2 mod: EP2 receptor modulators, cAMP readout, primary screen, cell-based, HTRF cAMP, PGE2 stimulation; Prostaglandin E2 receptor EP2 subtype (Homo sapiens), P43116; EP2-expressing cells, cAMP HTRF FRET, PGE2 co-stimulation; induction, % at 25 µM; 260,000 tested, 0.83% active; AID 940, 2007;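 active means compounds whose cAMP rise, as percent of the full-agonist control response, exceeds 60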;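 further: rat C6 glioma line stably carrying human EP2 under a CMV promoter; the protocol text gives 20 µM as final concentration; 100% = response of wells given 1 µM PGE2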
HMGR II inh: inhibitors of E. faecalis class II HMGR, primary screen, biochemical, Enterococcus faecalis | purified E. faecalis HMGR, NADPH absorbance 340 nm kinetic | inhibition, % at 10 µM | 190,000 tested, 0.41% active;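 active means inhibition above a set limit, the median over all tested compounds plus 3 SD, cut at about 9.5% in these data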;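 further: enzyme runs in reverse so mevalonate oxidation gives rising NADPH absorbance; 0% = complete reaction with DMSO and 100% = background rate lacking mevalonate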
EP2 confirm: cAMP induction in EP2, EP4, beta2-AR and parental cells, confirmation, counter-screen for EP2 modulator project, cell-based, five parallel assays, C6 glioma, HEK293; shares compounds with EP2 mod; cAMP HTRF induction; plus low (about EC15) PGE2 agonist; calls only at 20 µM (by protocol); 1,300 tested, 47% active;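 active means cAMP induction above 50% in the main assay while under 30% in all four parallel counter assays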;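 further: rat C6 glioma cells stably expressing human EP2 receptor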
* hit, by the source's call; i = inactive; . = no result shown; + = active, no number; ! = a repeat was not active. Sampled rows, rich in hits. Any-hit rate of the full collection: about 2.1%.

SMILES	PGE2 EP2 inh	GSH fluor	Avidin bead fluor	EP2 mod	HMGR II inh	EP2 confirm
Nc1nc(Cc2ccccc2)nc(Cc2ccccc2)c1-c1ccccc1	39	.	.	67*	.	i
C=CCn1c(-c2csc3ccccc23)n[nH]c1=S	13	21	13	6	2	.
CN1[C@@H](C(=O)NCc2ccccn2)C[C@@H](c2ccc(F)cc2)NS1(=O)=O	.	.	.	-11	.	.
CCN(Cc1cc(Cl)cc(C)c1O)Cc1c(O)ccc2ccccc12	38	.	.	54	.	i
COC(=O)CSc1nc(Cc2ccccc2)nc2ccccc12	13	12	13	67*	-4	+
COCCNC(=O)C(c1ccc(F)cc1)N(CC1CCCO1)C(=O)CCC(=O)Nc1ccccn1 (stereo unspecified)	10	17	34	72*	2	i
CC(C)Sc1nc2sc3c(c2c2nnc(SCC(=O)NCc4ccco4)n12)CCCC3	11	27	10	58	2	i
O=S(=O)(c1ccc(F)cc1)c1snnc1-c1ccccc1	-1	12	11	69*	4	+
Nc1sc2c(c1C(=O)O)CCCC2	11	.	.	-18	.	.
COc1cc(/C=C2\SC(=S)N(Nc3ncc(C(F)(F)F)cc3Cl)C2=O)ccc1O	7	26	38	66*	-1	i
COc1cccc2cc(C(C)=O)oc12	6	20	8	4	-4	.
N#Cc1cc2cc3c(cc2nc1SCC(N)=O)OCCO3	15	.	.	-27	.	.
O=C(Nc1cccc(Cl)c1)N1CCC(n2nnc3cc(C(F)(F)F)ccc32)CC1	10	.	.	-55	.	.
CCOP(=O)(OCC)c1nc(/C=C/c2ccccc2)oc1NCc1ccccc1	3	11	18	51	1	i
O=C(Nc1ccccc1-c1nc2ccccc2s1)C1=COCCO1	5	3	3	74*	-2	i
Cc1nc(C(=O)Nc2ccccc2C(F)(F)F)cc2c1[nH]c1ccccc12	9	.	.	-4	.	.
CCC(C)(C)n1nnnc1CN(Cc1ccccc1OC)Cc1cc2cc(C)ccc2[nH]c1=O	8	.	.	47	.	.
COC(=O)CC1C(C)(C)C(OC(C)=O)[C@@H]2[C@@H](OC(C)=O)[C@]34O[C@@]2(O)[C@]1(C)C3CC[C@]1(C)C4=CC(=O)O[C@H]1c1ccoc1 (stereo partly specified)	9	.	.	53	.	i
COc1ccc(CNC(=O)CSc2nc3cc(C)ccc3cc2C#N)cc1	19	.	.	43	.	.
Cc1cc(C)n(CCOc2ccc(Cl)cc2Cl)n1	5	25	11	73*	-3	+
CCOC(=O)c1cnc2c(c(C)nn2C)c1Oc1ccc(Cl)cc1	3	23	12	67*	-1	+
O=C1CCCc2ccccc2N1Cc1c(Cl)cccc1Cl	9	20	15	72*	-4	+
Cc1ccccc1C(=O)N(Cc1cc2cccc(C)c2n2nnnc12)C1CCCC1	28	.	.	2	.	.
CCOP(=O)(OCC)c1nc(-c2cccc3ccccc23)oc1NCc1ccc(OC)cc1	9	9	12	71*	2	i
O=C(Nc1ccc2c(c1)N(Cc1ccccc1)C(=O)c1ccccc1S2)NC1CC1	8	24	8	-13	-5	.
SMILES	PGE2 EP2 inh	GSH fluor	Avidin bead fluor	EP2 mod	HMGR II inh	EP2 confirm
Cc1ccc(-c2cccc(C(=O)NCc3ccccc3)n2)c2ccccc12	5	17	14	66*	-3	+
C=CC(C1=CC(=O)C=CC1=O)c1ccccc1 (stereo unspecified)	8	.	.	-1	.	.
Cc1ccc(-n2c(COc3cccc4ccccc34)nnc2SC(C)C(=O)O)cc1 (stereo unspecified)	19	.	.	-82	.	.
C=CCNC(=O)[C@H]1C=CCN1C(=O)c1ccc(OC)cc1	8	.	.	-15	.	.
COc1ccccc1-c1noc(-c2cc(OC)c(OC)c(OC)c2)n1	6	21	26	6	-7	.
CCOC(=O)c1ccccc1NC(=O)CSc1ncc(C(=O)OCC)c(N)n1	3	52	6	65*!	-7	i
CCS(=O)(=O)c1ccc(OC)c(N=Nc2ccc(O)c3ncccc23)c1	10	20	7	40	-3	.
Cc1ccc(-c2csc(Nc3ccc(C(=O)O)cc3)[n+]2Cc2ccccc2)cc1	4	10	4	76*	-1	+
O=C(CSc1ncnc2c1oc1ccccc12)Nc1cccc(F)c1	13	26	11	67*	-4	i
O=C(c1ccccn1)N1N=C2/C(=C/c3ccccc3)CCCC2C1c1ccccc1 (stereo unspecified)	10	8	7	53	1	.
Cc1ccc2[nH]c(=O)c(CN(CC3CCCO3)C(=O)Nc3cccc(Cl)c3)cc2c1 (stereo unspecified)	11	.	.	-33	.	.
COc1ccccc1C(=O)NC(=S)Nc1cc(C(=O)O)ccc1C	12	12	18	72*	-1	+
CCCc1cc(-c2nc(N)ncc2-c2ccc3c(c2)OCCCO3)c(O)cc1OC	9	10	18	88*	0	+
COc1ccc(N(C(=O)c2csnn2)C(C(=O)NC(C)(C)C)c2ccc(C)cc2)cc1 (stereo unspecified)	11	.	.	-39	.	.
CCN(CCO)c1ncnc2c1sc1nc(C(C)C)c3c(c12)CC(C)(C)OC3	15	11	22	79*	-6	i
CCOC(=O)C(C)Sc1nc(-c2ccccc2)nc2ccccc12 (stereo unspecified)	3	11	29	87*	-6	+
Cc1noc2ncnc(Sc3c(Cl)cccc3Cl)c12	23	58	12	66*	0	i
O=c1cc(N2CCCCC2)c(-c2ccccc2)nn1Cc1ccccc1Cl	3	8	10	70*	-4	+
CN(C)CCCNC(=O)CN1N=C(c2ccccc2)Cn2c(cc3ccccc32)C1=O	8	.	.	-63	.	.
CCCc1cc(-c2nc(N)ncc2-c2csc(C)n2)c(O)cc1OC	5	72	12	-52	-9	.
C=CCn1c(=O)c(C#N)cc2c(=O)n3ccccc3nc21	22	35	7	.	-2	.
CC(=O)O[C@H]1CC[C@@]2(C)[C@@H](CC[C@H]3[C@H]2CC(=O)[C@]2(C)[C@@H]3C[C@H]3CC(C)=CC(=O)[C@@H]32)C1	45*	.	.	64*	.	i
CCOc1cc(-c2noc(-c3ccncc3)n2)cc(Br)c1OC	5	20	34	50	1	+
Cc1nonc1CC(=O)N1CCC(n2nnc(-c3ccccc3)n2)CC1	.	.	.	-48	.	.
Brc1ccccc1Cn1c(-c2cscn2)nc2ccccc21	4	47	4	80*	-1	+
CC/C(=C\C1CCCCC1)C(NP(=O)(c1ccccc1)c1ccccc1)c1ccccc1 (stereo unspecified)	5	18	13	70*	-10	+
